The supplement of paper PMC7411054
Where a name gives a salt, the structure may show the parent alone.

Columns and labels:
Settings in all cases: treatment time: 24 h
A549-ACTB-RAB5A [1] = assay: lowest phenotypically active concentration; higher = less potent
Outline: (§1)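 Four wells per concentration (0.3, 1, 3 or 9 µM) were treated for 24 h in each of fifteen gene-edited reporter lines from A549, HepG2 and WPMY1 cells, then imaged live. After normalising live-cell features to solvent control wells, deviation was defined as ≥3 of 4 wells lying past the 95th percentile of control Euclidean distances. Reproducibility was defined as a median replicate Pearson correlation above the 95th percentile of non-replicates. Both had to hold for phenotypic activity.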

A549-CANX-COX4 [2] = assay: as above
Outline: as §1

A549-GM130-SQSTM1 [3] = assay: as above
Outline: as §1

A549-TUBA1B-RELA [4] = assay: as above
Outline: as §1

HepG2-ACTB-RAB5A [5] = assay: as above
Outline: as §1

A549-ACTB-RAB5A [6] = assay: phenotypically active (imaging signature differs from DMSO and reproducible) at any of 0.3-9 uM (binary (1 = active, 0 = inactive)); higher = active
Outline: as §1

A549-CANX-COX4 [7] = assay: as above
Outline: as §1

A549-GM130-SQSTM1 [8] = assay: as above
Outline: as §1

A549-TP53BP1-CLTA = assay: as above
Outline: as §1

A549-TUBA1B-RELA [9] = assay: as above
Outline: as §1

HepG2-ACTB-RAB5A [10] = assay: as above
Outline: as §1

HepG2-CANX-COX4 = assay: as above
Outline: as §1

HepG2-GM130-SQSTM1 = assay: as above
Outline: as §1

HepG2-TP53BP1-CLTA = assay: as above
Outline: as §1

HepG2-TUBA1B-RELA = assay: as above
Outline: as §1

WPMY1-ACTB-RAB5A = assay: as above
Outline: as §1

WPMY1-CANX-COX4 = assay: as above
Outline: as §1

WPMY1-GM130-SQSTM1 = assay: as above
Outline: as §1

WPMY1-TP53BP1-CLTA = assay: as above
Outline: as §1

WPMY1-TUBA1B-RELA = assay: as above
Outline: as §1

Row | Structure (SMILES) | lowest phenotypically active concentration (A549-ACTB-RAB5A [1]) [µM] | lowest phenotypically active concentration (A549-CANX-COX4 [2]) [µM] | lowest phenotypically active concentration (A549-GM130-SQSTM1 [3]) [µM] | lowest phenotypically active concentration (A549-TUBA1B-RELA [4]) [µM] | lowest phenotypically active concentration (HepG2-ACTB-RAB5A [5]) [µM] | phenotypically active (A549-ACTB-RAB5A [6]) | phenotypically active (A549-CANX-COX4 [7]) | phenotypically active (A549-GM130-SQSTM1 [8]) | phenotypically active (A549-TP53BP1-CLTA) | phenotypically active (A549-TUBA1B-RELA [9]) | phenotypically active (HepG2-ACTB-RAB5A [10]) | phenotypically active (HepG2-CANX-COX4) | phenotypically active (HepG2-GM130-SQSTM1) | phenotypically active (HepG2-TP53BP1-CLTA) | phenotypically active (HepG2-TUBA1B-RELA) | phenotypically active (WPMY1-ACTB-RAB5A) | phenotypically active (WPMY1-CANX-COX4) | phenotypically active (WPMY1-GM130-SQSTM1) | phenotypically active (WPMY1-TP53BP1-CLTA) | phenotypically active (WPMY1-TUBA1B-RELA)
1 | CN(C)C(=O)C(CCN1CCC(O)(c2ccc(Cl)cc2)CC1)(c1ccccc1)c1ccccc1 [loperamide] | 3 | 9 | 9 | 3 | 3 | 1 (active) | 1 (active) | 1 (active) | 1 (active) | 1 (active) | 1 (active) | 0 (inactive) | 1 (active) | 1 (active) | 1 (active) | 1 (active) | 1 (active) | 1 (active) | 1 (active) | 1 (active)
2 | S=C(S)N1CCCC1 [Pyrrolidinedithiocarbamate ammonium] | 3 | 3 | 3 | 3 | 9 | 1 (active) | 1 (active) | 1 (active) | 1 (active) | 1 (active) | 1 (active) | 1 (active) | 1 (active) | 1 (active) | 1 (active) | 0 (inactive) | 0 (inactive) | 1 (active) | 0 (inactive) | 0 (inactive)
3 | O=C(O)[C@]1(Cc2cccc(Nc3nccs3)n2)CC[C@@H](Oc2cccc(Cl)c2F)CC1 | ≤ 0.3 | 1 | ≤ 0.3 | 1 | ≤ 0.3 | 1 (active) | 1 (active) | 1 (active) | 1 (active) | 1 (active) | 1 (active) | 1 (active) | 1 (active) | 1 (active) | 1 (active) | 1 (active) | 1 (active) | 0 (inactive) | 1 (active) | 1 (active)
4 | CN(C)CCCN1c2ccccc2Sc2ccc(Cl)cc21 [chlorpromazine] | 3 | 9 | 3 | 3 | – | 1 (active) | 1 (active) | 1 (active) | 1 (active) | 1 (active) | 0 (inactive) | 1 (active) | 1 (active) | 1 (active) | 1 (active) | 1 (active) | 1 (active) | 0 (inactive) | 1 (active) | 1 (active)
5 | O=C(Nc1ccc(-c2ccnc(Nc3ccc(N4CCOCC4)cc3)n2)cc1)[C@@H]1CCCN1 | 3 | 9 | 3 | 3 | 3 | 1 (active) | 1 (active) | 1 (active) | 1 (active) | 1 (active) | 1 (active) | 1 (active) | 1 (active) | 1 (active) | 1 (active) | 1 (active) | 1 (active) | 1 (active) | 1 (active) | 1 (active)
6 | CC(C)CNc1nc(-c2cccc3ncccc23)cn2c(-c3ccc(C(=O)NC4CC4)cc3)cnc12 | ≤ 0.3 | 1 | ≤ 0.3 | ≤ 0.3 | 1 | 1 (active) | 1 (active) | 1 (active) | 1 (active) | 1 (active) | 1 (active) | 1 (active) | 1 (active) | 1 (active) | 1 (active) | 1 (active) | 0 (inactive) | 1 (active) | 1 (active) | 0 (inactive)
7 | CN1CCN(C(=O)CN[C@H]2C[C@@H]2c2ccc(OCc3ccccc3)cc2)CC1 [RN 1 dihydrochloride] | 3 | 9 | 9 | 3 | 9 | 1 (active) | 1 (active) | 1 (active) | 1 (active) | 1 (active) | 1 (active) | 0 (inactive) | 1 (active) | 1 (active) | 1 (active) | 1 (active) | 1 (active) | 1 (active) | 1 (active) | 1 (active)
8 | CC[C@H](CO)Nc1nc(NCc2ccccc2)c2ncn(C(C)C)c2n1 [Roscovitine] | ≤ 0.3 | 9 | ≤ 0.3 | ≤ 0.3 | 9 | 1 (active) | 1 (active) | 1 (active) | 1 (active) | 1 (active) | 1 (active) | 1 (active) | 1 (active) | 1 (active) | 1 (active) | 1 (active) | 1 (active) | 0 (inactive) | 1 (active) | 1 (active)
9 | CC(=O)c1c(C)c2cnc(Nc3ccc(N4CCNCC4)cn3)nc2n(C2CCCC2)c1=O | ≤ 0.3 | ≤ 0.3 | ≤ 0.3 | ≤ 0.3 | ≤ 0.3 | 1 (active) | 1 (active) | 1 (active) | 1 (active) | 1 (active) | 1 (active) | 1 (active) | 1 (active) | 1 (active) | 1 (active) | 1 (active) | 1 (active) | 1 (active) | 1 (active) | 1 (active)
10 | CCN(CC)CCNc1ccc(CO)c2sc3ccccc3c(=O)c12 [hycanthone] | 9 | 9 | 9 | 9 | 9 | 1 (active) | 1 (active) | 1 (active) | 1 (active) | 1 (active) | 1 (active) | 0 (inactive) | 1 (active) | 1 (active) | 1 (active) | 1 (active) | 1 (active) | 1 (active) | 1 (active) | 1 (active)
11 | CNc1nc(-c2ccc3c(N)n[nH]c3c2)cc(N2C[C@@H](C(=O)NC3CCCCC3)CC[C@H]2C)n1 | 1 | 3 | 1 | 3 | – | 1 (active) | 1 (active) | 1 (active) | 1 (active) | 1 (active) | 0 (inactive) | 1 (active) | 1 (active) | 1 (active) | 1 (active) | 1 (active) | 1 (active) | 1 (active) | 1 (active) | 1 (active)
12 | O=C1N=C(NCc2cccs2)S/C1=C\c1ccc2ncccc2c1 | 3 | 3 | 1 | 3 | – | 1 (active) | 1 (active) | 1 (active) | 1 (active) | 1 (active) | 0 (inactive) | 1 (active) | 1 (active) | 1 (active) | 1 (active) | 1 (active) | 1 (active) | 1 (active) | 1 (active) | 1 (active)
13 | CCCCNNC(=O)c1ccc(Br)cc1 | 1 | 3 | 3 | 3 | 1 | 1 (active) | 1 (active) | 1 (active) | 1 (active) | 1 (active) | 1 (active) | 1 (active) | 1 (active) | 1 (active) | 1 (active) | 0 (inactive) | 1 (active) | 1 (active) | 1 (active) | 1 (active)
14 | COc1cc2c(cc1O)CC[C@@H]1[C@@H]2CC[C@]2(C)[C@@H](O)CC[C@@H]12 [2-methoxyestradiol] | 1 | 1 | 1 | 1 | 3 | 1 (active) | 1 (active) | 1 (active) | 1 (active) | 1 (active) | 1 (active) | 1 (active) | 1 (active) | 1 (active) | 1 (active) | 1 (active) | 1 (active) | 0 (inactive) | 1 (active) | 1 (active)
15 | CC(C)(C)c1nc(-c2cccc(NS(=O)(=O)c3c(F)cccc3F)c2F)c(-c2ccnc(N)n2)s1 [dabrafenib] | ≤ 0.3 | 1 | ≤ 0.3 | ≤ 0.3 | 3 | 1 (active) | 1 (active) | 1 (active) | 1 (active) | 1 (active) | 1 (active) | 1 (active) | 1 (active) | 1 (active) | 1 (active) | 1 (active) | 1 (active) | 0 (inactive) | 0 (inactive) | 1 (active)
16 | CNC(=O)c1cc(Oc2ccc(NC(=O)Nc3ccc(Cl)c(C(F)(F)F)c3)cc2)ccn1 [sorafenib] | 3 | 9 | 9 | 9 | 9 | 1 (active) | 1 (active) | 1 (active) | 1 (active) | 1 (active) | 1 (active) | 1 (active) | 1 (active) | 1 (active) | 1 (active) | 1 (active) | 1 (active) | 1 (active) | 0 (inactive) | 1 (active)
17 | CN1CCCC(n2nc(Cc3ccc(Cl)cc3)c3ccccc3c2=O)CC1 (stereo unspecified) [azelastine] | 3 | 9 | 9 | 3 | 9 | 1 (active) | 1 (active) | 1 (active) | 1 (active) | 1 (active) | 1 (active) | 0 (inactive) | 1 (active) | 1 (active) | 1 (active) | 1 (active) | 1 (active) | 1 (active) | 1 (active) | 1 (active)
18 | Cn1cnc2c(F)c(Nc3ccc(Br)cc3Cl)c(C(=O)NOCCO)cc21 [selumetinib] | ≤ 0.3 | 1 | ≤ 0.3 | ≤ 0.3 | ≤ 0.3 | 1 (active) | 1 (active) | 1 (active) | 1 (active) | 1 (active) | 1 (active) | 1 (active) | 1 (active) | 1 (active) | 1 (active) | 1 (active) | 0 (inactive) | 1 (active) | 1 (active) | 0 (inactive)
19 | C[C@@H]1C[C@H]2[C@@H]3CCC4=CC(=O)C=C[C@]4(C)[C@@]3(Cl)[C@@H](O)C[C@]2(C)[C@@]1(OC(=O)c1ccco1)C(=O)CCl [mometasone furoate] | ≤ 0.3 | ≤ 0.3 | ≤ 0.3 | ≤ 0.3 | – | 1 (active) | 1 (active) | 1 (active) | 1 (active) | 1 (active) | 0 (inactive) | 0 (inactive) | 0 (inactive) | 0 (inactive) | 0 (inactive) | 0 (inactive) | 0 (inactive) | 1 (active) | 0 (inactive) | 0 (inactive)
20 | OCc1cc(C(O)CNCCCCCCOCCCCc2ccccc2)ccc1O (stereo unspecified) [salmeterol] | 9 | 9 | 9 | 9 | 9 | 1 (active) | 1 (active) | 1 (active) | 0 (inactive) | 1 (active) | 1 (active) | 0 (inactive) | 1 (active) | 1 (active) | 1 (active) | 1 (active) | 1 (active) | 1 (active) | 1 (active) | 1 (active)
